Only some compounds are listed: those with a hit (about 3.6% of all), similar ones and a draw of the others.
D1 potentiator = potentiators of human D1 dopamine receptor; AID 504651; potentiation, % at 10 µM; HEK293 TREx D1 cells, calcium flux, dopamine EC20 potentiation; P21728; 360,000 compounds, 0.036% hits; in the data active = potentiation above about 30%; also: 0% is about no effect
D1 antag = human D1 dopamine receptor antagonism; P21728; HEK293 TREx D1 cells, calcium flux, dopamine EC80; active compounds read low; activity change, negative = inhibition, % at 10 µM; 360,000 compounds, 3.2% hits; in the data active = activity change below about -30%; also: % is scaled to controls: 0 for no effect and ±100 for the full control effect
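Compound effects on dopamine-evoked calcium signalling were measured in tetracycline-induced HEK293 Trex D1 cells. Dopamine at EC80 followed a 180 s compound pre-read, and fluorescence was tracked kinetically for 180 s more.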
LDHA inh = inhibitors of human lactate dehydrogenase A; P00338; purified LDHA, NADH/diaphorase-resazurin fluorescence; active compounds read low; activity change, % (values are at about 110 or 230 µM); 480,000 compounds, 0.15% hits; in the data active = activity change below about -30%;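 also: plate controls were DMSO wells for no effect and wells without enzyme for full effect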
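Human LDH5 (2 nM) was incubated with 0.06 mM NADH and 0.2 mM pyruvate for 5 min at room temperature in Tris pH 7.4. Remaining NADH was coupled through diaphorase/resazurin, and resorufin fluorescence was read at 0 and 20 min.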
D1 ag = activates the human D1 dopamine receptor; P21728; HEK293 T-REx D1 cells, calcium flux, agonist mode; activation, % at 2 µM; 360,000 compounds, 1% hits; also: 0% is about no effect
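Tetracycline-induced HEK293 TREx D1 cells, force-coupled to calcium signalling, were dye-loaded with a no-wash calcium kit. Compound was pin-added after a 10 s baseline. Fluorescence was read kinetically at 1 cycle/s for 180 s, with calcium rises flagged as agonism.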
TRHR ag = TRH receptor (human) agonism | P34981 | TRHR cells, calcium flux fluo-8, FDSS agonist mode | activation, % at 2 µM | 360,000 compounds, 0.18% hits; also: 0% is about no effect
Target sequence (P34981 whole entry, looked up): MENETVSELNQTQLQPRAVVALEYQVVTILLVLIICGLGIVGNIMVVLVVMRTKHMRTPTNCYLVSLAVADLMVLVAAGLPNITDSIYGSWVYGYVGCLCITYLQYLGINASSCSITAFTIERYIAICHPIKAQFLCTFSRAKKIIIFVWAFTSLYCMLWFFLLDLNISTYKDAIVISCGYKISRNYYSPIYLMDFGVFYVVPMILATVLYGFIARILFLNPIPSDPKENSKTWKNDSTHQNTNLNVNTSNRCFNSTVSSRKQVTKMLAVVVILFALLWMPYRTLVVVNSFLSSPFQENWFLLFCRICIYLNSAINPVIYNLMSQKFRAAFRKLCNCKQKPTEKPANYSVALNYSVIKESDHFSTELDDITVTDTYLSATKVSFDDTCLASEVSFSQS
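In this calcium-flux screen, cells bearing human TRHR are dye-loaded with fluo-8, baselined for 10 cycles, then exposed to library compounds; positive kinetic calcium responses during the agonist phase mark hits, with TRH as control.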
TRHR PAM = allosteric enhancers of human TRH receptor; P34981; TRHR cells, fluo-8 calcium fluorescence, EC20 TRH enhancement; enhancement, % at 2 µM; 360,000 compounds, 0.66% hits; AID 493056; in the data active = enhancement above about 30%; also: 0% is about no effect
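TRHR-expressing cells loaded with fluo-8 calcium dye were read kinetically (ex 480/em 530) during compound addition, then stimulated with an EC20 of TRH (10 nM final). Enhancement of the Gq-mediated intracellular calcium response was scored.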
An asterisk follows results filed as active; ? = inconclusive; nt = no result given. Rule as the data show it, unless noted: active = activation above about 30%; inactive = the rest.

SMILES	D1 potentiator	D1 antag	LDHA inh	D1 ag	TRHR ag	TRHR PAM
CCOc1ccc(NS(=O)(=O)c2ccc3[nH]c4c(c3c2)CCCCC4)cc1	-2	-9	-1	1	0	7
COc1ccc(Br)cc1CN1CCCC(C(=O)N2CCCCC2)C1 (stereo not given)	-7	-26	?	1	0	-3
Cc1cc(C)nc(NC2=NCC(=O)N2c2ccc3c(c2)OCCO3)n1	-2	-84*	2	-1	0	4
COc1ccc(-n2c(COc3cccc4ccccc34)nnc2SCC(=O)NCc2ccco2)cc1	-10	-34*	0	10	-1	-5
O=C(CC1=NCCNC(c2ccccc2)C1)c1ccccc1O (stereo not given)	-9	-41*	1	3	-1	-11
CCc1nn(CC(=O)NCCCc2ccccc2)c(=O)c2cc3c(OC)cccc3n12	-2	-9	0	0	0	2
NS(=O)(=O)c1ccc(CCNCc2ccccc2OCc2ccc(Cl)cc2)cc1	-8	-48*	-3	53*	2	-6
O=C(c1cc2ccccc2o1)N(Cc1nnc(-c2ccccc2Cl)o1)C1CC1	-1	3	-10	4	0	-2
CC(=O)c1cccc(NC(=O)CCn2nc(C)c(S(=O)(=O)N(C)C)c2C)c1	-1	-47*	1	0	1	3
COc1cc(OC)c(OC)cc1CNC(=O)Cc1cccc(C(F)(F)F)c1	nt	nt	8	nt	nt	nt
COc1ccc([C@H]2CC(=O)C=C(c3ccc(O)cc3)C2)cc1OC	-6	-86*	1	5	1	6
CCCS(=O)(=O)N1CC(=O)N(c2cc(C)cc(C)c2)C(C)(C(=O)NC2CCCCCC2)C1 (stereo not given)	0	-31*	-14	-2	-1	-4
O=C(c1ccc2c(Cl)c3c(nc2c1)CCCC3)N1CCN(c2cccc(Cl)c2)CC1	6	-9	0	7	0	33*
Cc1ccc(-c2nc(-c3cccs3)c(-c3cccs3)[nH]2)cc1	-3	-33*	-7	4	-1	-6
CCC(=O)N1N=C(c2cccc(NS(C)(=O)=O)c2)CC1c1ccc2nccnc2c1 (stereo not given)	nt	nt	-17	nt	nt	nt
Cc1ccc(N2C(=O)CSC2c2cccnc2)c(Cl)c1 (stereo not given)	-1	-37*	-2	2	-1	-2
CCn1c(Cc2ccccc2)nnc1SCC(=O)NC1CC1	1	-32*	-2	0	0	9
CC1Cc2cc(S(=O)(=O)NCCC(=O)Nc3cccc(C(F)(F)F)c3)ccc2N1C(=O)C1CC1 (stereo not given)	nt	nt	9	nt	nt	nt
Cc1cc(=O)oc2cc(OCC(=O)N(c3ccccc3)C(C)C)ccc12	nt	nt	-7	nt	nt	nt
COc1cccc(NC(=O)Nc2cc(Cl)ccc2C)c1	-9	-34*	-2	9	2	9
Cc1ccc(C)c(Cn2c(=O)n(C(C)C)c(=O)c3oc4ccccc4c32)c1	-2	-80*	-8	0	1	12
CCCCOc1ccc(C#N)cc1OC	nt	nt	2	nt	nt	nt
CCOCCCNC(=S)N1CCc2cc(OC)c(OC)cc2C1	nt	nt	7	nt	nt	nt
N#CCCN(C(=O)Cn1nc(Cc2ccncc2)c2ccccc2c1=O)c1ccccc1	nt	nt	-7	nt	nt	nt
CCc1ccc(C(=O)c2cnc3ccc(F)cc3c2S(=O)(=O)c2ccccc2)cc1	-7	-42*	-2	2	0	-1
SMILES	D1 potentiator	D1 antag	LDHA inh	D1 ag	TRHR ag	TRHR PAM
Nc1nnnn1NCc1cc(Br)ccc1OCc1ccccc1	nt	nt	8	nt	nt	nt
N#Cc1ccc(Oc2nc(-c3ccccc3O)nc3ccccc23)cc1	nt	nt	4	nt	nt	nt
COc1cccc(NC(=O)c2sc3nc(C)c(C(=O)Nc4ccc(C)cc4C)c(-c4ccccc4Cl)c3c2N)c1	0	-31*	4	10	1	-2
CCSc1nc2c(c(=O)[nH]1)C(c1ccc(C)cc1)C1=C(CCCC1=O)N2 (stereo not given)	-6	-4	-6	6	0	-5
Cc1noc(C)c1COc1ccc(C(=O)O)cc1	0	26	0	1	0	32*
Cc1ccc2oc(C(=O)N3CCN(CC(=O)N4CCCCCC4)CC3)cc(=O)c2c1	nt	nt	3	nt	nt	nt
COc1ccc(SCC(=O)NC2CCC(O)CC2)cc1 (stereo not given)	nt	nt	-5	nt	nt	nt
COc1ccc(C(=O)Nc2nc3n(n2)C(c2ccccc2)C=C(c2ccccc2)N3)cc1 (stereo not given)	-4	-13	-1	32*	14	-4
FC(F)(F)c1cc(-c2cccs2)nc(SCc2ccccc2)n1	nt	nt	2	nt	nt	nt
CCN(Cc1ccccc1)S(=O)(=O)c1ccc(S(=O)(=O)N(Cc2cccc(OC)c2)CC2CCCO2)cc1 (stereo not given)	-3	12	-11	31*	6	4
COc1cc(C(CCN2CCN(c3ccccc3)CC2)c2c(OC)cc(OC)c3c(C)cc(=O)oc23)cc(OC)c1OC (stereo not given)	-13	-81*	-6	0	0	0
CC(C)CCC(CCNCc1ccco1)c1ccco1 (stereo not given)	nt	nt	1	nt	nt	nt
O=C(O)c1cccc(N/N=C(\N=Nc2ccccc2)c2ccccc2)c1	-8	-9	1	3	0	-4
Cc1ccc(N(C)C(CNS(=O)(=O)c2ccccc2)c2ccccc2)cc1 (stereo not given)	-1	-48*	-1	3	0	2
CC(=O)c1cccc(NC(=O)CSc2nc(=O)[nH]c3c2CCCC3)c1	nt	nt	7	nt	nt	nt
Cc1cc(C)c(C)c(S(=O)(=O)NCCO)c1C	nt	nt	0	nt	nt	nt
CC1=C(C(=O)N(C(C)C)C(C)C)CC(CC(=O)NC2CCCC2)C(=O)N1Cc1ccccc1 (stereo not given)	nt	nt	-11	nt	nt	nt
O=C(Nc1cccc(Cl)c1)c1c(-c2ccc(F)cc2)nc2n1CCS2(=O)=O	nt	nt	0	nt	nt	nt
Cc1cc(C)cc(NCc2cc3c(cc2[N+](=O)[O-])OCO3)c1	-2	-33*	2	3	0	-1
CCCCN1C(=O)C(O)(c2c(C)[nH]c3ccccc23)c2ccccc21 (stereo not given)	-6	-3	0	1	1	3
O=C(CSCc1ccccc1)N/N=C/c1cc2c(cc1Br)OCO2	4	-12	-2	9	-2	-12
COc1ccc(-c2coc3cc(OCC(=O)NCc4ccc(F)cc4)ccc3c2=O)cc1OC	nt	nt	2	nt	nt	nt
COc1ccccc1NC(=O)CCN1C(=O)C2C3CCC(C3)C2C1=O (stereo not given)	-6	-78*	-6	1	0	-2
O=C(Nc1ccc(Cl)cn1)c1cccc(S(=O)(=O)N2CCCCC2)c1	nt	7	4	31*	-2	11
Cc1ccc2c(CN3c4ccccc4CC3C)cc(=O)oc2c1 (stereo not given)	nt	nt	6	nt	nt	nt
C/C=C/Cn1c(NCC)nc2c1c(=O)[nH]c(=O)n2C	nt	nt	2	nt	nt	nt

From PubChem
